Results taken from PubChem BioAssay AID1159580 (chemical genetic matrix, 2015).
Where “and” joins values, the source holds several entries; their conditions need not be identical. Equal entries are not always repeated. About 2,000 (36%) of roughly 5,500 compounds were called active. Another 18% or so got no clear call; they are omitted. No stated cut-off is given here; in the data, active means normalized growth mostly below about 0.91 (no sharp cut-off); inconclusive means no clear call, values can overlap the other calls; inactive means mostly above about 0.92. The list shows a part of the results.

Assay: chemical genetic growth profiling, strain panel (AID 1159580);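 further: tested at 20 µM; growth read once vehicle control cultures reached saturation at 30 °C; 1 = growth at the plate median or of vehicle wells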
Conditions: S. cerevisiae deletion strains, growth OD

Measured: normalized growth

CC(C)NCC(O)COc1cccc2ccccc12 (stereo unspecified)
inactive: locus YAL013W, strain DEP1, stronger effect = lower value 1.01 | locus YAL021C, strain ccr4, stronger effect = lower value 0.971 | locus YAL026C, strain drs2, stronger effect = lower value 1.03 | locus YAL030W, strain snc1, stronger effect = lower value 1.02 | locus YAL040C, strain CLN3, stronger effect = lower value 1.01 and 0.981 | locus YBL061C, strain skt5, stronger effect = lower value 1.01 | locus YBR009C, strain hhf1, stronger effect = lower value 1 | locus YBR023C, strain chs3, stronger effect = lower value 1.01 | locus YBR171W, strain sec66, stronger effect = lower value 1.01 | locus YBR231C, strain swc5, stronger effect = lower value 1.02 | locus YBR279W, strain paf1, stronger effect = lower value 1.01 | locus YCL011C, strain gbp2, stronger effect = lower value 1.01 | locus YCL016C, strain dcc1, stronger effect = lower value 0.995 | locus YCL061C, strain MRC1 (second series), stronger effect = lower value 1 and 1.02 | locus YCL061C, strain MRC1, stronger effect = lower value 1.02 | locus YCL069W, strain vba3, stronger effect = lower value 1.01 | locus YCR088W, strain abp1, stronger effect = lower value 1.01 | locus YDL005C, strain med2, stronger effect = lower value 1.01 | locus YDL040C, strain nat1, stronger effect = lower value 1.01 | locus YDR001C, strain nth1, stronger effect = lower value 1.02 | locus YDR069C, strain doa4, stronger effect = lower value 1.01 | locus YDR137W, strain rgp1, stronger effect = lower value 1.02 | locus YDR150W, strain NUM1, stronger effect = lower value 1 | locus YDR159W, strain sac3, stronger effect = lower value 0.992 | locus YDR195W, strain ref2 1.02 | locus YDR297W, strain sur2, stronger effect = lower value 1.01 | locus YDR334W, strain swr1, stronger effect = lower value 1.04 | locus YDR335W, strain msn5, stronger effect = lower value 1.01 | locus YDR363W, strain ESC2, stronger effect = lower value 1.01 and 0.959 | locus YDR392W, strain spt3, stronger effect = lower value 1.02 | locus YEL003W, strain gim4, stronger effect = lower value 1.03 | locus YEL037C, strain rad23, stronger effect = lower value 1.01 | locus YEL061C, strain CIN8 (second series), stronger effect = lower value 1.02 | locus YER002W, strain NOP16, stronger effect = lower value 0.992 and 1.01 | locus YER015W, strain faa2, stronger effect = lower value 1.01 | locus YER016W, strain bim1, stronger effect = lower value 1.01 | locus YER111C, strain swi4, stronger effect = lower value 1.03 | locus YER155C, strain BEM2 (second series), stronger effect = lower value 1.05 | locus YFR010W, strain ubp6, stronger effect = lower value 1.02 | locus YGL167C, strain pmr1, stronger effect = lower value 1.02 | locus YGL173C, strain kem1, stronger effect = lower value 1.01 | locus YGL227W, strain vid30, stronger effect = lower value 1 | locus YGL240W, strain doc1, stronger effect = lower value 1.02 | locus YGL253W, strain hxk2, stronger effect = lower value 1.02 | locus YGR078C, strain PAC10, stronger effect = lower value 1.02 and 1.01 | locus YGR229C, strain SMI1, stronger effect = lower value 1.08 | locus YHR013C, strain ard1, stronger effect = lower value 0.965 | locus YHR027C, strain rpn1, stronger effect = lower value 1.01 | locus YHR030C, strain SLT2, stronger effect = lower value 1.01 | locus YHR079C, strain IRE1, stronger effect = lower value 1.02 | locus YHR142W, strain chs7, stronger effect = lower value 1.05 | locus YJL092W, strain hpr5, stronger effect = lower value 1.01 | locus YJL095W, strain BCK1 (second series), stronger effect = lower value 1 | locus YJL095W, strain BCK1, stronger effect = lower value 0.967 | locus YJL115W, strain asf1, stronger effect = lower value 1.01 | locus YJL129C, strain trk1, stronger effect = lower value 1.01 | locus YJL154C, strain vps35, stronger effect = lower value 1.01 | locus YJL164C, strain tpk1, stronger effect = lower value 0.997 | locus YJL166W, strain qcr8, stronger effect = lower value 1.01 | locus YJR066W, strain TOR1, stronger effect = lower value 0.996 | locus YJR075W, strain HOC1, stronger effect = lower value 1.01 and 1 | locus YKL160W, strain elf1, stronger effect = lower value 1.01 | locus YKR026C, strain gcn3, stronger effect = lower value 1.01 | locus YKR091W, strain srl3, stronger effect = lower value 1.02 | locus YLL001W, strain dnm1, stronger effect = lower value 1.02 | locus YLL026W, stronger effect = lower value 1.01 | locus YLL041C, strain sdh2, stronger effect = lower value 1.01 | locus YLR027C, strain aat2, stronger effect = lower value 1.01 | locus YLR113W, strain HOG1, stronger effect = lower value 0.976 | locus YLR221C, strain rsa3, stronger effect = lower value 0.972 | locus YLR258W, strain gsy2, stronger effect = lower value 1 | locus YLR262C, strain YPT6 (second series), stronger effect = lower value 1 | locus YLR320W, strain mms22, stronger effect = lower value 0.997 | locus YLR342W, strain FKS1, stronger effect = lower value 1.01 | locus YLR357W, strain rsc2, stronger effect = lower value 1.07 | locus YLR370C, strain arc18, stronger effect = lower value 1.01 | locus YLR384C, strain iki3, stronger effect = lower value 1.01 | locus YML120C, strain ndi1, stronger effect = lower value 1.01 | locus YMR058W, strain fet3, stronger effect = lower value 1.02 | locus YMR125W, strain sto1, stronger effect = lower value 1.07 | locus YMR129W, stronger effect = lower value 1.01 | locus YMR205C, strain PFK2, stronger effect = lower value 1.02 | locus YMR231W, strain pep5, stronger effect = lower value 1.01 | locus YMR263W, strain SAP30, stronger effect = lower value 1 | locus YMR307W, strain GAS1, stronger effect = lower value 1.01 | locus YNL071W, strain lat1, stronger effect = lower value 1.01 | locus YNL128W, strain TEP1, stronger effect = lower value 0.995 | locus YNL175C, strain NOP13, stronger effect = lower value 1.02 and 1.01 | locus YNL183C, strain NPR1, stronger effect = lower value 1.01 | locus YNL197C, strain WHI3, stronger effect = lower value 1 and 1.01 | locus YNL209W, strain ssb2, stronger effect = lower value 1 | locus YNL224C, strain SQS1, stronger effect = lower value 1.01 and 1.02 | locus YNL248C, strain rpa49, stronger effect = lower value 1.04 | locus YNL322C, strain KRE1 (second series), stronger effect = lower value 1 | locus YNL322C, strain KRE1, stronger effect = lower value 1.01 | locus YNR049C, strain mso1, stronger effect = lower value 1.01 | locus YOR001W, strain rrp6, stronger effect = lower value 1.02 | locus YOR070C, strain gyp1, stronger effect = lower value 1.01 | locus YOR080W, strain dia2, stronger effect = lower value 1.02 | locus YOR083W, strain WHI5 (second series), stronger effect = lower value 1.02 and 0.993 | locus YOR083W, strain WHI5, stronger effect = lower value 1.01 | locus YOR106W, strain vam3, stronger effect = lower value 1.03 | locus YOR231W, strain MKK1, stronger effect = lower value 1.01 | locus YOR265W, strain rbl2, stronger effect = lower value 1.02 | locus YOR270C, strain vph1, stronger effect = lower value 1.06 | locus YOR290C, strain snf2, stronger effect = lower value 1.01 | locus YPL051W, strain arl3, stronger effect = lower value 1 | locus YPL078C, strain atp4, stronger effect = lower value 1.06 | locus YPL106C, strain sse1, stronger effect = lower value 0.985 | locus YPL240C, strain hsp82, stronger effect = lower value 0.993 | locus YPL256C, strain CLN2, stronger effect = lower value 1.02
